PubChem BioAssay (NCI)
Compounds without any hit were thinned out: in the full panel of roughly 83,000, 20% have a hit.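 Treatment: one concentration, 48 hours, 96-well format. Scoring: percent growth, with anything below 10 considered active.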 A number with no mark means an inactive call. Activity calls are given as the source filed them.

The molecules below were run on HL-60(TB) leukemia (assay: NCI-60 one-dose screen, 48 h (100 = growth as untreated, 0 = no growth, -100 = all killed)). Conditions: 10 µM unless noted.

Q: How did the growth turn out when Cc1cc2nc(CO)[nH]c2cc1C was run?
A: Its growth is 89.7%.

Q: Cc1cccc(NC(=O)c2sc3nc4c(cc3c2N)CN(Cc2ccccc2)CC4)c1C was tested. Which growth did it give?
A: Its growth is 7.62% (active).

Q: How did the growth turn out when S=c1nn[nH]c2ccccc12 was run?
A: Its growth is 105%.

Q: Which growth does the source give for CCC1=CC2CN(C1)Cc1c([nH]c3ccccc13)[C@@](C(=O)OC)(c1cc3c(cc1OC)N(C)[C@H]1[C@@](O)(C(=O)OC)[C@H](OC(C)=O)[C@]4(CC)C=CCN5CC[C@]31[C@@H]54)C2 (stereo not given in full) here?
A: The growth was -15.6% (active).

Q: CN1CCN(CCCNc2nccc(-c3c(-c4ccc(F)c(O)c4)nc4sccn34)n2)S1(=O)=O was tested. Which growth did it give?
A: Its growth is 78.3%.

Q: How did the growth turn out when COc1ccc(C(C)c2cc(OC)c(OC)c(OC)c2)cc1 (stereo not given) was run?
A: Its growth is -15.6% (active).

Q: How did the growth turn out when Cc1cc(N(CCCNc2ccnc3cc(Cl)ccc23)Cc2ccco2)nc(Cl)n1 was run?
A: The growth was 17.5%.

Q: Which growth does the source give for NCCN1CCNCC1 here?
A: The growth was 97.6%.

Q: COc1cc2nc(-c3ccc(Cl)cc3)cc(OCCCN3CCC(O)CC3)c2cc1OC was tested. Which growth did it give?
A: The growth was 32.9%.

Q: How did the growth turn out when CNC(=O)c1cc(Oc2ccc(NC(=O)c3nc(S(C)(=O)=O)n(C)c3-c3ccc(F)cc3)cc2)ccn1 was run?
A: Its growth is 69.8%.

Q: With O=C1C=CC(=O)N1c1cccc2c1CCCC2 as the molecule, how does the growth read?
A: Its growth is 34.2%.

Q: How did the growth turn out when CCN1CCN(c2nc(C)cc(N(CCCNc3ccnc4cc(Cl)ccc34)Cc3ccco3)n2)CC1 was run?
A: The growth was 37.5%.

Q: For O=C1CSC(c2ccccc2Cl)N1c1nnc(-c2ccncc2)o1 (stereo not given), which growth is on record?
A: Its growth is 95.2%.

Q: Which growth does the source give for COc1ccc2nc3cc(Cl)ccc3c(NC(=O)CSc3ccc(Cl)cc3)c2c1 here?
A: Its growth is -50.7% (active).

Q: NC(=O)c1c(NC(=O)c2cccc(C(F)(F)F)c2)sc2c1CCC(=O)C2 was tested. Which growth did it give?
A: Its growth is -11.6% (active).

Q: With NCC(=O)NC(CC(=O)O)C(=O)O (stereo not given) as the molecule, how does the growth read?
A: The growth was 90.7%.

Q: How did the growth turn out when CC(=O)C1=C(C)NC(SCc2nnc(-c3ccc(C)cc3)o2)=NC1c1ccc(F)cc1 (stereo not given) was run?
A: The growth was 80.8%.

Q: Which growth does the source give for C#CC(O)c1ccccc1 (stereo not given) here?
A: Its growth is 108%.

Q: Which growth does the source give for O=S(=O)(Nc1ccccc1Cl)c1ccc(-c2cnc(C3CC3)o2)cc1 here?
A: The growth was 7.9% (active).

Q: COc1cc2nc(Cc3ccc(C)cc3)[nH]c(=O)c2cc1OC was tested. Which growth did it give?
A: The growth was 98.7%.

Q: Which growth does the source give for Cc1ccc(S(=O)(=O)NC(=O)n2cc(-c3ccncc3)c(-c3ccc(Cl)c(O)c3)n2)cc1 here?
A: Its growth is 85.1%.

Q: How did the growth turn out when Cc1ccc(C)n1-c1ccsc1C(=O)NNC(=O)C(Cl)Cl was run?
A: Its growth is 106%.

Q: With C=C1C(=O)O[C@H]2[C@H]1CC/C(COC(=O)/C=C\C(=O)NCc1ccc(Cn3c(=O)sn(CCCCC)c3=O)cc1)=C\CC[C@@]1(C)O[C@@H]21 as the molecule, how does the growth read?
A: The growth was -17.6% (active).

Q: For COc1ccc(/C=C/C(c2cc(OC)c(OC)c(OC)c2)n2ccnc2)cc1O (stereo not given), which growth is on record?
A: The growth was -36.6% (active).

Q: How did the growth turn out when Cc1nn(-c2ccccc2)c(N2CCCCC2)c1/C=N/NC(=O)Cn1c(=O)sc2ccccc21 was run?
A: Its growth is 69.9%.

Q: With COc1cc(-c2nn(-c3ccc(NC(=O)Nc4ccc(Cl)c(Cl)c4)cc3)cc2-c2ccncc2)ccc1Cl as the molecule, how does the growth read?
A: Its growth is 4.29% (active).

Q: How did the growth turn out when Cc1ccc(NC(=O)Cn2c(Br)nc3c2c(=O)n(C)c(=O)n3C)cc1 was run?
A: The growth was 102%.

Q: O=C(CCl)NC1c2ccccc2Oc2ccccc21 was tested. Which growth did it give?
A: The growth was 78.4%.

Q: Which growth does the source give for C=CC(=O)N1CC2(CCC(n3nc(-c4ccc(Oc5ccccc5)cc4)c4c(N)ncnc43)CC2)C1 here?
A: The growth was -38.5% (active).

Q: For Nc1nc(NC2CC2)cc(-c2cccc(Cl)c2Cl)n1, which growth is on record?
A: Its growth is 32.6%.

Q: How did the growth turn out when COC(=O)/C(CCC=C(C)C)=C1\[C@@H](OC(C)=O)C[C@@]2(C)[C@H]1CC(=O)[C@H]1[C@@]3(C)CCC(N4CCCC4)[C@@H](C)[C@@H]3CC[C@@]12C (stereo not given in full) was run?
A: The growth was -51.4% (active).

Q: COc1cc(/C=C/C(=O)c2cccc(-n3cc(-c4ccc(Cl)cc4)[nH]c3=O)c2)cc(OC)c1OC was tested. Which growth did it give?
A: The growth was 62.7%.

Q: How did the growth turn out when CCSc1ccc([C@@H]2[C@@H](N)C(=O)N2c2cc(OC)c(OC)c(OC)c2)cc1 was run?
A: Its growth is -40.5% (active).

Q: With CCOc1ccccc1-c1cc(-c2cccs2)c(C#N)c(=O)[nH]1 as the molecule, how does the growth read?
A: Its growth is 78.9%.

Q: How did the growth turn out when CC1=C(/C=C/C(C)=C/C=C(C(=O)O)\C(C)=C\C(=O)O)C(C)(C)CCC1 was run?
A: Its growth is 85.3%.

Q: Which growth does the source give for O=C1Nc2ccccc2C1=NC1CCCCC1 here?
A: Its growth is 110%.

Q: Which growth does the source give for CCCc1c(OC(=O)c2ccccc2)nc2[nH]c(=O)sc2c1C here?
A: The growth was 98%.

Q: With Brc1ccc(Br)nn1 as the molecule, how does the growth read?
A: The growth was -32.7% (active).

Q: CC(C)=CC/C=C(/C)[C@H]1CC[C@]2(C)[C@@H]1CC[C@@H]1[C@@]3(C)CCC(=O)NC(C)(C)[C@@H]3CC[C@]12C was tested. Which growth did it give?
A: Its growth is -22.1% [100 µM] (active).

Q: With C=C(C)[C@@H]1CC[C@]2(C(=O)O)CC[C@]3(C)[C@H](CC[C@@H]4[C@@]5(C)C[C@@H](CC#Cc6ccccc6C)C(=O)C(C)(C)[C@@H]5CC[C@]43C)[C@@H]12 as the molecule, how does the growth read?
A: The growth was -14.7% (active).
